According to ChEMBL document CHEMBL5308504, “Tm Shift (DSF) assay results for EUbOPEN Chemogenomics Library” (2023):
“And” between values parts separate entries of the source, which are not always exact repeats. Equal values may be shown once.

These compounds were tested against Bromodomain-containing protein 4 (Homo sapiens) (UniProt O60885). Details: Compound concentration 20.0 uM, Protein concentration 2.0 uM, Result type QC Liability.
N#Cc1ccc(COc2ccc(Br)cc2CNCCO)cn1 showed a ΔTm of -0.82 °C.
Compound C=CC(=O)Nc1cccc(C)c1Nc1ncc2cc(-c3c(Cl)c(OC)cc(OC)c3Cl)ccc2n1 has a ΔTm of 0.13 °C.
CC(=O)Nc1ncc(CN2CCC[C@H](Cc3cc(C)nc(C)c3)C2)s1 gave a ΔTm of 0.62 °C.
O=C(O)c1ccnc(N2CC(O)(c3ccc(OCc4c(-c5c(Cl)cccc5Cl)noc4C4CC4)cc3Cl)C2)c1 was tested, and the ΔTm was -4.33 °C.
For Cc1ccc(-c2cn3nc(C(=O)NC4(c5ccc(F)cc5)CN(C)C4)c(C(C)C)c3c(=O)[nH]2)cc1C, the ΔTm was -24.1 °C.
Compound N[C@@H](CC(=O)O)Cn1nnc(-c2ccc(Oc3ncc(Cl)cc3F)cc2)n1 has a ΔTm of -12.6 °C.
CC1(C)Oc2ncnc(N)c2N=C1c1ccc([C@H]2CC[C@H](CC(=O)O)CC2)cc1 gave a ΔTm of -1.69 °C.
In the case of Cn1c(Nc2c(Cl)cccc2Cl)nc2ccc3nc[nH]c(=O)c3c21, the ΔTm is reported as -3.08 °C.
With NC(=O)OC[C@H](NC(=O)Cn1nc(-c2ccc(Cl)cc2)n(C[C@H](O)C(F)(F)F)c1=O)c1cccc(C(F)(F)F)c1 the ΔTm was 0.39 °C.
NC1(c2ccc(-c3nc4c(O)ccnn4c3-c3ccccc3)cc2)CCC1 was tested, and the ΔTm was -0.63 °C.
CC[C@H](CC(=O)O)n1c(=O)c2ncccc2n(Cc2cn(C)c3cc(C)cc(C)c23)c1=O was tested, and the ΔTm was -1.38 °C and -3.06 °C.
Work on O=C1Nc2ccc(C(=O)c3ccco3)cc2C1=Cc1cc(Cl)c(O)c(Cl)c1 yielded a ΔTm of 0.79 °C.
Cc1nc2ccc(Cl)cc2c(-c2ccccc2)c1CC(=O)O showed a ΔTm of -0.84 °C.
Cc1cc(=O)oc2cc(NC(=O)[C@H](Cc3ccc(I)cc3)NC(=O)[C@H]3N[C@@H]4CC[C@H]3C4)ccc12 showed a ΔTm of -0.26 °C.
Work on CCOC(=O)c1cc2cc(-c3cc(C(=O)NCc4ccc(C(=O)O)cc4)nn3C)ccc2[nH]1 yielded a ΔTm of -0.14 °C.
Compound CC[C@@H](C(=O)OC)n1c(=O)c2ccccc2n(Cc2cn(C)c3cccc(C)c23)c1=O has a ΔTm of 1.22 °C.
For CNS(=O)(=O)c1ccc(N(C)C)c(Nc2ncnc3cc(OC)c(OC)cc23)c1, the ΔTm was -3.63 °C.
In the case of CCc1nc(-c2cccc(C)c2)c(-c2ccncc2)s1, the ΔTm is reported as 0.55 °C.
Cc1cc2c(cc(C(=O)N[C@H](CO)c3ccc(S(=O)(=O)CC(=O)O)cc3)n2C)c(Cl)c1Cl showed a ΔTm of 2.14 °C.
Cc1ccc(-n2nc(C(C)(C)C)cc2NC(=O)Nc2ccc(OCCN3CCOCC3)c3ccccc23)cc1 was tested, and the ΔTm was 0 °C and -1.27 °C.
With Cc1n[nH]c2ncc(C(=O)N3CCC[C@H]3c3ccc(Cl)cc3)cc12 the ΔTm was 0 °C.
Compound COc1ccc(CSc2nnc(-c3ccc4ncsc4c3)o2)cc1C(F)(F)F has a ΔTm of -5.83 °C.
Cc1cc(CN)cc(C)c1-c1ncn(C)c1-c1ccnc2cc(F)ccc12 was tested, and the ΔTm was -0.64 °C.
Compound CCCS(=O)(=O)N[C@H]1C[C@@H](N(C)c2ncnc3[nH]ccc23)C1 has a ΔTm of -0.54 °C.
Compound CC(C)(O)[C@H](F)CN1Cc2cc(NC(=O)c3cnn4cccnc34)c(N3CCOCC3)cc2C1=O has a ΔTm of -0.35 °C.
CC(C)(C)OC(=O)CN(Cc1ccc(Cl)cc1)Cc1ccc([N+](=O)[O-])s1 gave a ΔTm of -2.44 °C.
Cc1[nH]c2c(N3CCCCC3)c(-c3ccccc3)nn2c(=O)c1-c1ccc(O)cc1 gave a ΔTm of -1.3 °C.
Compound O=C(O)c1ccc(OCCCc2ccc(OCCCCOC3CCCCC3)cc2)c(C(=O)NC2CCCC(C(=O)O)C2)c1 (stereo not drawn) has a ΔTm of 0.35 °C.
For Nc1nc(-c2nn(Cc3ccccc3F)c3ncccc23)ncc1C1CC1, the ΔTm was 1.11 °C.
COc1ccc(Br)cc1S(=O)(=O)NC(=O)/C=C/c1cc(Cl)ccc1Cc1ccc2ccccc2c1 showed a ΔTm of -4.74 °C.
Compound O=C1CCCN1CCNc1nc(Nc2ccc(Cl)c(Cl)c2)ncc1C(F)(F)F has a ΔTm of -2.43 °C.
COc1cc(-c2nn([C@H]3CC[C@H](N4CCN(C(C)=O)CC4)CC3)c3ncnc(N)c23)ccc1NC(=O)c1cc2ccccc2n1C showed a ΔTm of 0.13 °C.
CN1C(=O)Cc2ccc(-c3ccc(C[C@@H](C#N)NC(=O)[C@H]4N[C@@H]5CC[C@H]4C5)c(F)c3)cc21 was tested, and the ΔTm was 0.1 °C.
Work on Cc1cn([C@@H](C)CC#N)c(=O)c2cc(Cn3nc(C(F)F)cc3Cl)nn12 yielded a ΔTm of -0.88 °C.
NCc1ccc(OCCCc2sc(-c3ccc4c(c3)/C(=N/Nc3nc5ccccc5s3)CCC4)nc2C(=O)O)cc1 showed a ΔTm of -11 °C.
CN(c1ccc(C(F)(F)F)cc1)S(=O)(=O)c1ccc(C(=O)Nc2nc(-c3ccccn3)cs2)cc1 was tested, and the ΔTm was 6.63 °C.
Compound c1ccc2c(-c3coc4cc(-c5ccc(N6CCNCC6)cc5)cnc34)ccnc2c1 has a ΔTm of -1.89 °C.
Compound c1ccc2c(c1)SCc1c-2[nH]c2ccccc12 has a ΔTm of -15.3 °C.
In the case of Nc1ncnc2[nH]c(-c3ccccc3)nc12, the ΔTm is reported as -1.11 °C.

What follows are compounds tested against T1, Transcription intermediary factor 1-alpha (Homo sapiens) (UniProt O15164). Details: Compound concentration 20.0 uM, Protein concentration 2.0 uM, Result type QC Liability.
T1 sequence (whole entry): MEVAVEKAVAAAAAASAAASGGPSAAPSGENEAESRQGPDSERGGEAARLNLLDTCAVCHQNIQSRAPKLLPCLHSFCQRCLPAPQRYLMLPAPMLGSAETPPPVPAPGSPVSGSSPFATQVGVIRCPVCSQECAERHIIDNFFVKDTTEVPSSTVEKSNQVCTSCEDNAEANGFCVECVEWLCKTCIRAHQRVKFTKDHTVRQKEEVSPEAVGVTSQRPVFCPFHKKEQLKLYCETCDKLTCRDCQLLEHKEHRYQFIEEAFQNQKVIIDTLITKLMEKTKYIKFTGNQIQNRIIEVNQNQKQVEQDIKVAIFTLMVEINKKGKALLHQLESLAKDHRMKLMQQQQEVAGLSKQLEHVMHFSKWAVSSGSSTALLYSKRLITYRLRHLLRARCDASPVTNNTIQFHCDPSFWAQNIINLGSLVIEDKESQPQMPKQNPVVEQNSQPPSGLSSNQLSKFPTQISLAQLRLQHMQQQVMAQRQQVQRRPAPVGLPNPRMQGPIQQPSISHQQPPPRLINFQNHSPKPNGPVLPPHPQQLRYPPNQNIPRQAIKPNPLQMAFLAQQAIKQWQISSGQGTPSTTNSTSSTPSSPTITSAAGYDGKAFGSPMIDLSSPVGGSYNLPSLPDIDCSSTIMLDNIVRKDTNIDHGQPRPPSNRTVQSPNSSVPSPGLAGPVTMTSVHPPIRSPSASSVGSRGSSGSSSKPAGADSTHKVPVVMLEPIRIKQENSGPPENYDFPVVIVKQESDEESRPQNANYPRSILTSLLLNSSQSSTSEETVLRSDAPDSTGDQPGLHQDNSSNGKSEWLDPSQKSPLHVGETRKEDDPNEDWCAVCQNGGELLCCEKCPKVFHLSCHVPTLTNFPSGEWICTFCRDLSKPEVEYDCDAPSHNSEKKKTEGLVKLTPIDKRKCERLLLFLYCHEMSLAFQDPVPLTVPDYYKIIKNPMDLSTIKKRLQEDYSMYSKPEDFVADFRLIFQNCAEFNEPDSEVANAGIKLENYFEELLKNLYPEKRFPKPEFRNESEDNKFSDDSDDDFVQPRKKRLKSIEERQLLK
Work on N#Cc1ccc(COc2ccc(Br)cc2CNCCO)cn1 yielded a ΔTm of -0.53 °C.
Work on C=CC(=O)Nc1cccc(C)c1Nc1ncc2cc(-c3c(Cl)c(OC)cc(OC)c3Cl)ccc2n1 yielded a ΔTm of 0 °C.
For CC(=O)Nc1ncc(CN2CCC[C@H](Cc3cc(C)nc(C)c3)C2)s1, the ΔTm was -2.22 °C.
O=C(O)c1ccnc(N2CC(O)(c3ccc(OCc4c(-c5c(Cl)cccc5Cl)noc4C4CC4)cc3Cl)C2)c1 was tested, and the ΔTm was -1.77 °C.
Cc1ccc(-c2cn3nc(C(=O)NC4(c5ccc(F)cc5)CN(C)C4)c(C(C)C)c3c(=O)[nH]2)cc1C was tested, and the ΔTm was 0.46 °C.
Work on N[C@@H](CC(=O)O)Cn1nnc(-c2ccc(Oc3ncc(Cl)cc3F)cc2)n1 yielded a ΔTm of -0.53 °C.
Work on CC1(C)Oc2ncnc(N)c2N=C1c1ccc([C@H]2CC[C@H](CC(=O)O)CC2)cc1 yielded a ΔTm of -0.57 °C.
Work on Cn1c(Nc2c(Cl)cccc2Cl)nc2ccc3nc[nH]c(=O)c3c21 yielded a ΔTm of -3.83 °C.
For NC(=O)OC[C@H](NC(=O)Cn1nc(-c2ccc(Cl)cc2)n(C[C@H](O)C(F)(F)F)c1=O)c1cccc(C(F)(F)F)c1, the ΔTm was 0.59 °C.
For NC1(c2ccc(-c3nc4c(O)ccnn4c3-c3ccccc3)cc2)CCC1, the ΔTm was -1.89 °C.
For CC[C@H](CC(=O)O)n1c(=O)c2ncccc2n(Cc2cn(C)c3cc(C)cc(C)c23)c1=O, the ΔTm was 0.26 °C and -1.81 °C.
O=C1Nc2ccc(C(=O)c3ccco3)cc2C1=Cc1cc(Cl)c(O)c(Cl)c1 showed a ΔTm of -3.45 °C.
With Cc1nc2ccc(Cl)cc2c(-c2ccccc2)c1CC(=O)O the ΔTm was 0.64 °C.
Compound Cc1cc(=O)oc2cc(NC(=O)[C@H](Cc3ccc(I)cc3)NC(=O)[C@H]3N[C@@H]4CC[C@H]3C4)ccc12 has a ΔTm of 0.3 °C.
CCOC(=O)c1cc2cc(-c3cc(C(=O)NCc4ccc(C(=O)O)cc4)nn3C)ccc2[nH]1 gave a ΔTm of 0.44 °C.
CC[C@@H](C(=O)OC)n1c(=O)c2ccccc2n(Cc2cn(C)c3cccc(C)c23)c1=O showed a ΔTm of 0.71 °C.
Work on CNS(=O)(=O)c1ccc(N(C)C)c(Nc2ncnc3cc(OC)c(OC)cc23)c1 yielded a ΔTm of -2.8 °C.
Compound CCc1nc(-c2cccc(C)c2)c(-c2ccncc2)s1 has a ΔTm of -3.01 °C.
For Cc1cc2c(cc(C(=O)N[C@H](CO)c3ccc(S(=O)(=O)CC(=O)O)cc3)n2C)c(Cl)c1Cl, the ΔTm was -0.18 °C.
In the case of Cc1ccc(-n2nc(C(C)(C)C)cc2NC(=O)Nc2ccc(OCCN3CCOCC3)c3ccccc23)cc1, the ΔTm is reported as -0.19 °C and -3.17 °C.
Cc1n[nH]c2ncc(C(=O)N3CCC[C@H]3c3ccc(Cl)cc3)cc12 gave a ΔTm of -1.73 °C.
COc1ccc(CSc2nnc(-c3ccc4ncsc4c3)o2)cc1C(F)(F)F gave a ΔTm of -2.33 °C.
Cc1cc(CN)cc(C)c1-c1ncn(C)c1-c1ccnc2cc(F)ccc12 showed a ΔTm of 0.17 °C.
CCCS(=O)(=O)N[C@H]1C[C@@H](N(C)c2ncnc3[nH]ccc23)C1 was tested, and the ΔTm was -3.66 °C.
CC(C)(O)[C@H](F)CN1Cc2cc(NC(=O)c3cnn4cccnc34)c(N3CCOCC3)cc2C1=O was tested, and the ΔTm was -2.63 °C.
CC(C)(C)OC(=O)CN(Cc1ccc(Cl)cc1)Cc1ccc([N+](=O)[O-])s1 showed a ΔTm of -2.89 °C.
Cc1[nH]c2c(N3CCCCC3)c(-c3ccccc3)nn2c(=O)c1-c1ccc(O)cc1 gave a ΔTm of -2.05 °C.
With O=C(O)c1ccc(OCCCc2ccc(OCCCCOC3CCCCC3)cc2)c(C(=O)NC2CCCC(C(=O)O)C2)c1 (stereo not drawn) the ΔTm was 0.3 °C.
In the case of Nc1nc(-c2nn(Cc3ccccc3F)c3ncccc23)ncc1C1CC1, the ΔTm is reported as 0.4 °C.
In the case of COc1ccc(Br)cc1S(=O)(=O)NC(=O)/C=C/c1cc(Cl)ccc1Cc1ccc2ccccc2c1, the ΔTm is reported as -0.55 °C.
O=C1CCCN1CCNc1nc(Nc2ccc(Cl)c(Cl)c2)ncc1C(F)(F)F gave a ΔTm of -1.81 °C.
COc1cc(-c2nn([C@H]3CC[C@H](N4CCN(C(C)=O)CC4)CC3)c3ncnc(N)c23)ccc1NC(=O)c1cc2ccccc2n1C gave a ΔTm of -0.55 °C.
CN1C(=O)Cc2ccc(-c3ccc(C[C@@H](C#N)NC(=O)[C@H]4N[C@@H]5CC[C@H]4C5)c(F)c3)cc21 showed a ΔTm of 0.42 °C.
Cc1cn([C@@H](C)CC#N)c(=O)c2cc(Cn3nc(C(F)F)cc3Cl)nn12 gave a ΔTm of -2.22 °C.
NCc1ccc(OCCCc2sc(-c3ccc4c(c3)/C(=N/Nc3nc5ccccc5s3)CCC4)nc2C(=O)O)cc1 showed a ΔTm of -0.58 °C.
CN(c1ccc(C(F)(F)F)cc1)S(=O)(=O)c1ccc(C(=O)Nc2nc(-c3ccccn3)cs2)cc1 showed a ΔTm of 18.6 °C.
Work on c1ccc2c(-c3coc4cc(-c5ccc(N6CCNCC6)cc5)cnc34)ccnc2c1 yielded a ΔTm of -2.14 °C.
In the case of c1ccc2c(c1)SCc1c-2[nH]c2ccccc12, the ΔTm is reported as -7.68 °C.
Compound Nc1ncnc2[nH]c(-c3ccccc3)nc12 has a ΔTm of -2.07 °C.
